Assay outcomes from PubChem.
PINK1 expr mod – A Quantitative High throughput Screen to Identify Chemical Modulators of PINK1 Expression; PINK1 immunofluorescence, high-content cytometry, 24 h; Potency, µM (series often up to 76.6 µM), without a hit: at the highest dose activation (PINK1 increase), hits mostly activators; 410,000 compounds, 0.2% hits; AID 624263, 2012; active = well fitted activation curve with a large enough effect; inconclusive = small, poorly fitted or top-dose-only effect; cell line not stated here; note: potency is the fitted concentration of half-maximal effect; % of control where 0% means no effect; nearly all actives have a fitted effect of over 65% in size
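Decision-based qHTS: stable cells, 24 h exposure to five compound concentrations, CCCP as control. Fixed cells stained for PINK1 plus nuclear, mitochondrial and cell markers, cytometer read.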
Menin MLL FP TR – qHTS Assay for Inhibitors Targeting the Menin-MLL Interaction in MLL Related Leukemias: Competition With Texas Red Labeled MLL-derived Mutant Peptide; O00255; Menin + Texas Red MLL mutant peptide, fluorescence polarization; Potency, µM (top dose mostly 61.6 µM), for inactives: at the highest dose FP activity change, negative = inhibition, most hits filed as inhibitors; 270,000 compounds, 0.23% hits; AID 1768, 2009; active = well fitted inhibition curve with a large enough effect in the polarisation, with a control signal flat, not every such curve was filed as active; inconclusive = small, poorly fitted or top-dose-only effect, or effect the other way, or a change in a side signal; inactive = no such curve, though single readings can be large or run the other way; the % refers to the polarisation; note: potency is the fitted concentration of half-maximal effect; % of control where 0% means no effect
Target sequence (O00255 whole entry, looked up): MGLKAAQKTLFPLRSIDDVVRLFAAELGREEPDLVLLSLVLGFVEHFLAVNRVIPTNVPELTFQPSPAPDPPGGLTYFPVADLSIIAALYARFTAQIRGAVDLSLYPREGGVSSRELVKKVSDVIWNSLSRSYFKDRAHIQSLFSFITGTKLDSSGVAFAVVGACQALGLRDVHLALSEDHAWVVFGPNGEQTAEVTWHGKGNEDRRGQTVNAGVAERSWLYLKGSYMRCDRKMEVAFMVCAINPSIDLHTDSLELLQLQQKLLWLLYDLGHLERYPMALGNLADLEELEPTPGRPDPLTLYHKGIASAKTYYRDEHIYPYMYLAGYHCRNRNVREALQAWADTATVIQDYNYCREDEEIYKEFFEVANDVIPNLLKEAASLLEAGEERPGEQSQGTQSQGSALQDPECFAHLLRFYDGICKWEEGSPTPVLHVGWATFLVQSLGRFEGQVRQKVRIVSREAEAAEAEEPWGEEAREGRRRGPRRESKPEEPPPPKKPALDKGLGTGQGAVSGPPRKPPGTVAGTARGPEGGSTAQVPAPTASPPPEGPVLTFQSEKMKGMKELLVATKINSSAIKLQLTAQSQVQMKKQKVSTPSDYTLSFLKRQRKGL
CXXC DNA block – qHTS Fluorescence Polarization Assay for Inhibitors of MLL CXXC domain - DNA interaction; Histone-lysine N-methyltransferase 2A (Homo sapiens), Q03164; MLL-CXXC / FITC-HOXA9 DNA fluorescence polarization; Potency, µM (titrated, usually from 115 µM), inactives show top-dose activity change, negative = inhibition, actives largely listed as inhibitors; 290,000 compounds, 0.037% hits; AID 2662, 2010; active = well fitted inhibition curve with a large enough effect in the polarisation, with a control signal flat, not every such curve was filed as active; inconclusive = small, poorly fitted or top-dose-only effect, or effect the other way, or a change in a side signal; inactive = no such curve, though single readings can be large or run the other way; the % refers to the polarisation; note: potency is the fitted concentration of half-maximal effect
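Steps: dispense CXXC domain solution (7 uM) → pin compounds or unlabeled HOX-A9 DNA control → 5 min ambient → add FLSN-HOX-A9 solution (50 nM) → spin → 30 min ambient → fluorescence polarization. Tris pH 7.5/NaCl/DTT/BSA buffer.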
ClpP mod – qHTS Assay for Activators of ClpP | Potency, µM (top dose mostly 57.5 µM), inactives show at the highest dose activity change, negative = active | purified B. subtilis ClpP, FRET peptide cleavage, 20 min | 340,000 compounds, 1.9% hits; active = well fitted falling curve with a large enough effect; inconclusive = small, poorly fitted or top-dose-only effect; inactive = no such curve, though single readings can be large or run the other way; note: potency is the fitted concentration of half-maximal effect; the source files actives as falling curves though it sought activators and does not explain the sign; nearly all actives have a fitted effect of over 65% in size
Target sequence (P80244 whole entry, looked up): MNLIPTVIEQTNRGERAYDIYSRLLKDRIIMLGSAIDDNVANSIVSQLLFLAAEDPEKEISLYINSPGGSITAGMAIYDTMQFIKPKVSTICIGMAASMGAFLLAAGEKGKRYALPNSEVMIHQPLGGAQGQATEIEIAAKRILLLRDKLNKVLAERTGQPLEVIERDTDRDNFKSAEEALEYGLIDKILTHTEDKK
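Purified B. subtilis ClpP, 10 microg/mL final in Tris/HCl pH8 with KCl, BSA, glycerol and Tween-20, cleaved an Abz/nitrotyrosine-quenched decapeptide. Fluorescence (ex 320, em 430) was read at 0 and 20 min at room temperature. Delta was normalized to 5.8 microM ADEP and DMSO/no-enzyme controls.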
Epigenetic reg – Quantitative High-Throughput Screen for Regulators of Epigenetic Control | murine LDR cells, GFP reporter derepression, 30 h | AID 1865, 2009 | Potency, µM (doses to about 53.9 µM), for inactives: at the top dose GFP activation, usual class: activators | 280,000 compounds, 0.2% hits; active = well fitted activation curve with a large enough effect; inconclusive = small, poorly fitted or top-dose-only effect; note: potency is the fitted concentration of half-maximal effect; % of control where 0% means no effect; nearly all actives have a fitted effect of over 60% in size
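Reporter derepression read as number of fluorescent GFP-positive objects, 20-120 um in size, counted by laser-scanning cytometer. Mouse LDR line with an epigenetically silenced CMV-GFP locus; compound incubation 30 h, 37 C.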
Menin MLL FP FL – qHTS Assay for Inhibitors Targeting the Menin-MLL Interaction in MLL Related Leukemias: Competition With Fluorescein Labeled MLL-derived Peptide. Fluorescence polarization, fluorescein-MLL peptide displacement from menin. FP activity change, % at 61.4 µM. 290,000 tested, under 10 active; active = well fitted curve in the direction sought with a large enough effect in the polarisation, not every such curve was filed as active; inconclusive = small, poorly fitted or top-dose-only effect, or effect the other way, or a change in a side signal; inactive = no such curve, though single readings can be large or run the other way; the % refers to the polarisation; note: % of control where 0% means no effect
Numbers without * were called inactive; ? = inconclusive; nt = no result shown; ! = not confirmed by another sample; [ ] = remark or other dose. Rows were chosen to be rich in hits. Some 1.9% of all compounds tested hit in one or more screens of this group.

SMILES	PINK1 expr mod	Menin MLL FP TR	CXXC DNA block	ClpP mod	Epigenetic reg	Menin MLL FP FL
COC(=O)CSc1nc2cc(C)ccc2cc1C#N	10.8%	4.1%	17.8%	-6.9%	15.8µM*	5.6
COC(=O)c1c(NC(=O)CN2CCC3(O)CCCCC3C2c2cc(OC)ccc2OC)sc(C)c1C (stereo unspecified)	2.6%	-5.2%	-6.1%	28.2µM*	-1.8%	4.2
CCCCN(CC)CCNC(=O)c1cn(CCOC)c(=O)c2c1c1ccccc1n2C	-0.5%	-14.7%	0.2%	3.4%	-1.8%	0.5
COc1ccc(-c2nnn(CC(=O)c3c[nH]c4ccccc34)n2)cc1OC	1.8%[38.3 µM]	?	23.9%	-0.6%	-1.0%	3.2
COc1ccc(C2Nc3ccccc3C(=O)N2Cc2ccco2)cc1COc1ccc(NC(C)=O)cc1 (stereo unspecified)	0.0%	35.2%	9.7%	31.6µM*!	-1.1%	-2.1
CCN(CC)CC(O)COc1ccc2c(c1)OCO2 (stereo unspecified)	2.2%	-17.4%	-6.0%	12.6µM*	4.4%	4.3
COc1ccc(C2c3c(n(C)c4ccccc34)C(=O)N2CC(=O)Nc2ccc(C)cc2Cl)cc1 (stereo unspecified)	-0.3%	nt	nt	31.6µM*	2.0%	nt
CO[C@H]1C[C@@H]2CC[C@@H](C)[C@@](O)(O2)C(=O)C(=O)N2CCCC[C@H]2C(=O)O[C@H]([C@H](C)C[C@@H]2CC[C@@H](OCCO)[C@H](OC)C2)CC(=O)[C@H](C)/C=C(\C)[C@@H](O)[C@@H](OC)C(=O)[C@H](C)C[C@H](C)/C=C/C=C/C=C/1C	nt	-9.1%	3.6%	nt	nt	0.5
COC(=O)c1ccc(NC(=O)c2ccc3c(c2)C(=O)N(C)C3=O)cc1	1.0%	-1.4%	2.6%	11.2µM*	nt	-0.2
CC1(C)CC23C(=O)CCC(O)C2(C)CCC13 (stereo unspecified)	1.4%	?	nt	nt	0.1%	0.0
COc1ccc(C2Nc3ccccc3C(=O)N2c2ccc(F)cc2)cc1COc1ccc(NC(C)=O)cc1 (stereo unspecified)	-0.3%	nt	nt	4.5%	nt	nt
COc1cccc(/C=N/NC(=O)c2cc(-c3ccc(C)cc3)n[nH]2)c1O	nt	nt	nt	nt	3.9%	nt
CS(=O)(=O)N1CCN(c2ccccc2NC(=O)Nc2cccc(Cl)c2)CC1	2.8%	?	-3.0%	-0.5%	nt	1.4
Cc1ccc(NC2CCCN(C(=O)c3ccc4nccnc4c3)C2)cc1C (stereo unspecified)	1.4%	nt	-4.5%	15.8µM*	nt	nt
CC(C)(C)c1ccc(OCC(=O)Nc2ccc(-c3nc4cccnc4o3)cc2)cc1	1.4%	2.2%	-2.2%	12.6µM*	0.9%	-1.5
CCN(CC)c1ccc(/C=N/NC(=O)Cc2cccs2)c(O)c1	-0.7%	-4.4%	9.8%	28.2µM*	0.0%	2.1
CCN(CC)c1ccc(-c2c(C#N)c(N)nc(OC)c2C#N)cc1	23.4%[38.3 µM]	?	?	31.6µM*	-2.1%	13.6
O=C(Nc1ccccn1)c1ccc(Br)c(S(=O)(=O)N2CCCCC2)c1	1.9%	4.4%	-10.6%	12.6µM*	0.0%	5.7
CC1CC2(CCCCC2)Nc2c1ccc1ccccc21 (stereo unspecified)	2.5%	-0.3%	0.9%	17.8µM*	-1.0%	1.5
COc1ccc(NS(=O)(=O)c2cccs2)cn1	4.2%	6.0%	-3.1%	nt	4.8%	-9.0
Cc1cc(NC(=O)CCC(=O)N(c2cccc(F)c2)C(C(=O)NC2CCCC2)c2ccc(C)o2)no1 (stereo unspecified)	0.1%	-12.9%	0.6%	28.2µM*	nt	2.3
Brc1cccc[n+]1CCCC[n+]1ccccc1Br	1.2%	nt	nt	?	nt	nt
N#Cc1nc(-c2ccc(F)cc2)oc1NCc1ccco1	5.1%	nt	7.4%	4.2%	1.1%	1.2
Cc1ccc(NC(=O)Nc2nnc(-c3ccncc3)s2)cc1C	15.8µM*	3.7%	-12.4%	-1.6%	2.2%	0.0
CC(OC(=O)c1snc(C(=O)NC2CCCCC2)c1N)C(=O)NC(C)(C)C (stereo unspecified)	-1.0%	-29.4%	-3.7%	28.2µM*	2.4%	2.2
SMILES	PINK1 expr mod	Menin MLL FP TR	CXXC DNA block	ClpP mod	Epigenetic reg	Menin MLL FP FL
CSc1ncccc1C(=O)N1CCOc2ccc(C(C)(O)CCn3cccn3)cc2C1 (stereo unspecified)	-0.8%	nt	nt	nt	nt	nt
CNC(=O)COC(=O)c1cc2c(C)nn(-c3ccc(F)cc3)c2s1	3.5%[38.3 µM]	-14.3%	5.1%	35.5µM*	-0.2%	2.2
O=C(NCC1Cc2cccc(-c3cccnc3)c2O1)c1ccc2cc[nH]c2c1 (stereo unspecified)	0.2%	nt	nt	nt	nt	nt
Cc1cc(C(=O)CSc2nc3ccccc3o2)c(C)n1CC1CCCO1 (stereo unspecified)	-1.9%	-4.2%	?	28.2µM*	1.0%	-1.3
Cn1cc(/C=C/c2ccc3ccccc3n2)c2ccccc21	nt	nt	nt	-6.9%	nt	nt
COc1cc2nc(CN(CCO)C3CS(=O)(=O)CC3O)nc(N3CCCCC3)c2cc1OC (stereo unspecified)	0.3%	nt	nt	nt	nt	nt
CC(=O)c1sc2nc(CSc3nnnn3-c3ccccc3)[nH]c(=O)c2c1C	0.0%	?	59.2%	1.4%	-0.2%	?
COc1ccc(/C=C/c2nnc(NC(=O)COc3ccccc3)s2)cc1	0.3%	nt	-4.9%	nt	0.0%	0.2
CC(C)CCNC(=O)c1cnn2c(C(F)(F)F)cc(-c3ccco3)nc12	0.8%[38.3 µM]	?	-8.2%	-12.1%	-0.7%	13.9
NC(=O)Nc1sc(-c2ccc(F)cc2)cc1C(N)=O	nt	?	nt	nt	nt	-4.2
CC(=O)Nc1ccc(-n2cc3c(c2-c2ccc(C)cc2)c(=O)n(C)c(=O)n3C)cc1	2.3%	nt	nt	20µM*	-1.9%	nt
CCNC(=O)CSc1nc2cc(S(=O)(=O)Nc3ccc(OC)cc3)ccc2o1	2.4%	nt	47.5%	-1.1%	nt	nt
Cc1ccc(O)c(-c2cc3ccccc3[nH]2)c1	12.8%	?	12.5%	14.1µM*	2.2%	4.5
CCCCC(=O)Nc1nnc(/C=C/c2ccc(OC)cc2)s1	3.0%	9.0%	17.5%	4.6%	nt	-6.0
CCOC(=O)COc1ccc2c3c(c(=O)oc2c1C)CCC3	-0.5%	?	-8.6%	12.6µM*	0.0%	-1.3
Cc1ccc2oc3nc(C)c(C(=O)O)cc3c(=O)c2c1	1.2%	25.0%	0.2%	28.2µM*	1.1%	2.3
O=C(CC1C(=O)NCCN1C(=O)Nc1ccc(Cl)cc1)Nc1ccc(F)cc1 (stereo unspecified)	6.3%	38.9%	10.5%	nt	-0.2%	0.0
O=C(N/N=C/c1ccc(N2CCOCC2)s1)c1ccc(O)cc1	4.0%	nt	nt	-4.0%	nt	nt
Cc1c(C(=O)NCC(C)(C)N2CCOCC2)cnn1-c1nccc(-c2cccs2)n1	1.2%	nt	nt	nt	nt	nt
CCCc1cc(=O)[nH]c2nnc(SCC(=O)Nc3cccc(C)c3)n12	-7.8%	nt	nt	1.9%	1.6%	nt
Cc1nnc(NC(=O)c2sc3nc(-c4cccs4)cc(C(F)(F)F)c3c2N)s1	-1.1%	?	-0.8%	-6.8%	8.5%	?
COc1ccc(-c2nn(CC(=O)Nc3ccc(Cl)c(Cl)c3)c(=O)c3ccccc23)cc1	-2.7%	10µM*	17.2%	?	0.0%	6.2
N#Cc1nc(-c2ccc(F)cc2)oc1N1CCN(C(=O)c2ccco2)CC1	2.4%	29.8%	?	3.16µM*	nt	2.8
